Assay outcomes (PubChem)
Only some compounds are listed: those with a hit (about 4.7% of all), similar ones and a draw of the others.
D1 PAM: enhances dopamine response at the human D1 receptor | P21728 | HEK293 TREx D1 cells, calcium flux, dopamine EC20 potentiation | potentiation, % at 10 µM | 360,000 tested, 0.036% active; in the data active = potentiation above about 30%
TRHR enhancer: TRH receptor (human) allosteric enhancement. P34981. TRHR cells, fluo-8 calcium fluorescence, EC20 TRH enhancement. enhancement, % at 2 µM. 360,000 tested, 0.66% active; in the data active = enhancement above about 30%
Target sequence (P34981 whole entry, looked up): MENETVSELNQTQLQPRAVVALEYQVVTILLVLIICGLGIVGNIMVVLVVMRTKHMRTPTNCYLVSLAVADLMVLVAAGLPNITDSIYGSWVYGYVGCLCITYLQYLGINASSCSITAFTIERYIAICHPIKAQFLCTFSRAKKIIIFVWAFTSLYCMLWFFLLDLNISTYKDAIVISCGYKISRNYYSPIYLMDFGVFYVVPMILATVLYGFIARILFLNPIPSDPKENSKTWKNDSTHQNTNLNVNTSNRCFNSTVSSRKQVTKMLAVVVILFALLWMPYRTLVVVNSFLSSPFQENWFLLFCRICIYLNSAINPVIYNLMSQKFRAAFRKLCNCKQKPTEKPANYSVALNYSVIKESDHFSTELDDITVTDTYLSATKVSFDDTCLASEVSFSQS
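TRHR-expressing cells loaded with fluo-8 calcium dye were read kinetically (ex 480/em 530) during compound addition, then stimulated with an EC20 of TRH (10 nM final). Enhancement of the Gq-mediated intracellular calcium response was scored.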
D1 ag: activates the human D1 dopamine receptor; P21728; HEK293 T-REx D1 cells, calcium flux, agonist mode; activation, % at 2 µM; 360,000 tested, 1% active
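Agonism was scored from calcium flux recorded over 180 s (1 read/s) after pintool compound addition, following a 10-cycle baseline. Cells were inducible force-coupled HEK293 TREx D1, plated overnight at 30 C and loaded with no-wash calcium dye.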
D1 antagonist: blocks dopamine activation of the human D1 receptor | P21728 | HEK293 TREx D1 cells, calcium flux, dopamine EC80; active compounds read low | activity change, negative = inhibition, % at 10 µM | 360,000 tested, 3.2% active; in the data active = activity change below about -30%
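Compound effects on dopamine-evoked calcium signalling were measured in tetracycline-induced HEK293 Trex D1 cells. Dopamine at EC80 followed a 180 s compound pre-read, and fluorescence was tracked kinetically for 180 s more.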
TRHR ag: activates the human TRH receptor; activation, % at 2 µM; P34981; TRHR cells, calcium flux fluo-8, FDSS agonist mode; AID 493084; 360,000 tested, 0.18% active
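Fluo-8-loaded TRHR cells; 10 s baseline, compound added, kinetic Ca2+ fluorescence read 1/s, agonist mode.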
Large screens that a line does not name were inactive; ! = a repeat was not active. Rule as the data show it, unless noted: active = activation above about 30%; inactive = the rest.

CCC1CCCCN1C(=O)CSc1nc(-c2ccc(OC)cc2)cc(C(F)(F)F)n1 (stereo not given)	D1 antagonist -31
CCn1cc(S(=O)(=O)c2ccccc2)c(=O)c2cc(F)c(F)cc21	TRHR enhancer 43
Cc1cc(F)ccc1S(=O)(=O)N1CCCOC1CNC(=O)C(=O)NCc1ccccn1 (stereo not given)	none
Cc1nc2ccc(S(=O)(=O)NC(CC(C)C)C(=O)NCc3ccc(Cl)cc3)cc2s1 (stereo not given)	none
COCCCNc1ncnc2c1c(-c1ccccc1)cn2-c1ccc(C)c(Cl)c1	none
CC(=O)c1ccc(Nc2cc(C)nc3c(C)cccc23)cc1	D1 antagonist -31
N#CC(C(=O)OCc1ccccc1)c1nc2ccccc2nc1N1CCOCC1 (stereo not given)	D1 ag 33
C=CCN=C1S/C(=C\c2ccc(Cl)cc2)C(=O)N1CC=C	none
N/C(=N\OC(=O)COc1ccccc1Cl)c1ccccn1	none
N[C@@H](CO)c1nnc([C@H](CC(=O)O)NC(=O)C2CCNCC2)o1	none
CCCCN1CCCC1CNC(=O)c1cc(C#N)c2ccccc2c1OC (stereo not given)	D1 antagonist -41
CCOC(=O)c1cnc2ccc(OCC)cc2c1NCc1cccnc1	none
CCN1CCN(c2ccc(S(=O)(=O)N3CCCCC3)cc2NC(=O)c2ccc([N+](=O)[O-])s2)CC1	none
Cc1ccc(NC(=O)N2CCC(c3nc4c(nnn4Cc4cccc(Cl)c4)c(=O)[nH]3)CC2)cc1	D1 antagonist -47
COc1cc2c(cc1OC)C1O[C@](c3ccsc3)(C2)Oc2cc(-c3ccccc3)oc(=O)c21	none
COc1ccc(-n2ncc(S(=O)(=O)c3ccccc3)c2-c2ccc(Cl)cc2)cc1	D1 antagonist -44
COc1ccc(NC(=O)CCSc2ccc(C)cc2)cc1	none
CC(C)N(CC(N)=O)c1ccc(S(=O)(=O)N2CCCC2)cn1	none (no result: D1 PAM)
O=c1cc(O)c(-c2ccc(Cl)cc2)c(Cl)[nH]1	none
COc1cccc(NC(=O)/C(C#N)=C/c2ccc(-c3ccc(C)cc3)o2)c1	D1 ag 110, TRHR ag 34
Cn1c(C(=O)N2CCCc3ccccc32)cc2sccc21	D1 ag 44.5
O=C(N/N=C/c1cccnc1)c1ccc2c(c1)OCO2	D1 antagonist -35
COc1ccccc1CN(C(=O)CNC(=O)c1ccco1)C(C(=O)NCC1CCCO1)c1ccccc1 (stereo not given)	none
Cc1ccc2oc(=O)c3cnn(CC(=O)N(C)c4ccc(F)cc4)c3c2c1	none
Cc1nc(N2CCN(C(=O)c3cnccn3)CC2)c2c3c(sc2n1)CC(C(C)(C)C)CC3 (stereo not given)	none
COc1ccc2nc(-c3ccccc3)cc(C(=O)OCC(=O)N3CC(C)OC(C)C3)c2c1 (stereo not given)	TRHR enhancer 40.9
COC(C(=O)Nc1ccnn1C1CCN(C(=O)c2ccc(C=O)cc2)CC1)c1ccccc1 (stereo not given)	none
O=C(NNC(=O)C1CCCC1)c1ccccc1F	TRHR enhancer 34.6
CCOc1ccc(NC(=O)CSc2nc3ccccc3c(=O)n2CCC(=O)NC2CCCCC2)cc1	none
Cc1ccc(NCc2ccccc2OCc2ccccc2F)cc1	none
COc1ccc(NC(=O)CCN2CCN(c3cccc(Cl)c3)CC2)cc1	D1 ag 36
CCOC(=O)C1CCCN(CCC(=O)Nc2cccc(C)c2)C1 (stereo not given)	D1 antagonist -37.7!
COc1ccccc1COC(=O)C(NC(=O)c1ccc(C)cc1)C(C)C (stereo not given)	D1 antagonist -32
Cc1cc(NS(=O)(=O)c2cccs2)no1	D1 antagonist -83
CCC(C)NC(=O)C1(O)c2ccccc2NC(=O)N1c1ccc(C)c(C)c1 (stereo not given)	none
COCCn1ccc2c(OCC(=O)Nc3cccc(C(F)(F)F)c3)cccc2c1=O	none (no result: D1 antagonist)
CN(C)CCNc1ncnc2sc(-c3ccccc3)cc12	none
O=C(Nc1cccc([N+](=O)[O-])c1)C1C2/C=C\CCCCC21 (stereo not given)	D1 antagonist -34
CCN(CC)c1ccc2nc3c4ccccc4c(=O)cc-3oc2c1	D1 ag 41.8
COc1ccc2nc3oc(C(=O)N(C)c4ccc(Cl)cc4)cc3cc2c1	none
O=C(c1ccccc1)c1c[nH]c(C(=O)NNc2cccc(Cl)n2)c1	none
Cc1ccc(S(=O)(=O)CCC(=O)Nc2ccc(OC(F)(F)F)cc2)cc1	none
CCOC(=O)COc1ccc(S(=O)(=O)Nc2ccc(C)cc2)cc1	D1 ag 44.7
CCN(CC)c1nc(C)c(C(=S)Nc2cc([N+](=O)[O-])ccc2Cl)s1	D1 ag 39
COc1ccc(C(=O)NCc2nnc(SCC(=O)NCCc3ccccc3)o2)cc1	TRHR enhancer 36
CCc1ccc(NC(=O)c2ccc(F)c(S(=O)(=O)N3CCN(c4ccc(OC)cc4)CC3)c2)cc1	D1 antagonist -45
CCOc1ccc(C2NC(=O)Cc3cc(OC)c(OC)cc32)cc1 (stereo not given)	none
COc1ccc(S(=O)(=O)n2cccc2)cc1OC	D1 antagonist -35
Cc1ccc(C2C(C#N)=C(N)SC(N)=C2C#N)c(C)c1	D1 ag 51.2
Cc1ccc(C)c(NC(=O)CSc2cccc3cccnc23)c1	none
COc1cc(NC(=O)CCN2CCN(c3ccccc3F)CC2)cc(OC)c1	D1 antagonist -42
CCOc1cccc(C2c3c(-c4cc(C)ccc4O)n[nH]c3C(=O)N2Cc2ccco2)c1 (stereo not given)	none
NCCc1c(-c2ccccc2)n(-c2ccccc2)c2ccccc12	D1 ag 102
COc1ccc(-c2nc(SCC(=O)NC(C)CCc3ccccc3)n[nH]2)cc1 (stereo not given)	D1 antagonist -33
CCN(CC)CCNC(=O)c1ccc(NC(=O)c2ccc(Cl)c(S(=O)(=O)N3CCCCCC3)c2)cc1	D1 antagonist -46.8
COc1ccc(-c2nc(-c3cccc(C)c3)no2)cc1OC	none
O=C(CNC(=O)c1ccccc1)NC1(C(=O)NC2CCCC2)CCCCC1	none
CCOC(=O)CC1C(=O)NCCN1c1nc2ccc(C)cn2c(=O)c1/C=C1\SC(=S)N(C(C)CC)C1=O (stereo not given)	D1 PAM 34, D1 ag 584, D1 antagonist -47, TRHR ag 105
CCC(CC)c1nn2c(=O)cc(COc3ccc(NC(=O)c4ccccc4C)cc3)nc2s1	none
O=C(Nc1cccc([N+](=O)[O-])c1)Nc1ccc2c(c1)OCCO2	D1 antagonist -40
